# Reference: the supplement of paper PMC13380429
# Values without a mark were called inactive.
# Tested on: Vero E6 infected with SARS-CoV-2
# Experiment: inhibition of SARS-CoV-2 cytopathic effect; higher = more antiviral protection, active = above 15
# Details: 48 h
Compound,inhibition of SARS-CoV-2 cytopathic effect (1 nM),inhibition of SARS-CoV-2 cytopathic effect (8.33 nM),inhibition of SARS-CoV-2 cytopathic effect (100 nM),inhibition of SARS-CoV-2 cytopathic effect (833.33 nM),inhibition of SARS-CoV-2 cytopathic effect (10000 nM)
Cc1cc(C#N)cc(C)c1Oc1nc(Nc2ccc(C#N)cc2)nc(N)c1Br [etravirine],-0.95%,-0.81%,-2.15%,-5.24%,-2.04%
CCCCNC(=O)NS(=O)(=O)c1ccc(C)cc1 [tolbutamide],0.11%,0.83%,-0.09%,0.89%,-0.3%
CCCCNC(=O)[C@@H]1Cc2ccccc2N1C(=O)[C@@H](N)CC [butabindide],1.64%,1.33%,-3.07%,1.68%,2.75%
CCCCCCCCCCCCCCCCCCCCCC(=O)O,2.81%,2.25%,1.57%,0.29%,1.77%
CC/C(=C(/c1ccc(/C=C/C(=O)O)cc1)c1ccc2[nH]ncc2c1)c1ccc(F)cc1Cl,4.17%,-1.18%,-1.84%,0.21%,-0.85%
O=C(/C=C/c1ccccc1)NCCO [brolitene],-0.76%,-1.09%,-0.6%,-2.74%,1.92%
CC(Oc1c(Cl)cccc1Cl)C1=NCCN1 (stereo not given) [lofexidine],3.3%,3.14%,5.17%,7.76%,1.15%
CCCCCCCCCCCC[N+](C)(C)CCOc1ccccc1 [domiphen],-2.49%,-1.64%,0.17%,0.26%,-8.43%
CCCC(C)NC(=O)c1ccc(Cl)c(Cl)c1 (stereo not given),1.38%,1.88%,1.26%,-2.38%,-1.56%
CCN(CC)CCOC(=O)C1(C2CCCCC2)CCCCC1 [dicycloverine],17.5% (active),0.53%,2.57%,0.85%,1.16%
CNC(=O)c1c(I)c(C(=O)NCC(=O)Nc2c(I)c(C(=O)O)c(I)c(C(=O)NCCO)c2I)c(I)c(N(C)C(C)=O)c1I [ioxaglic-acid],1.6%,1.46%,1.47%,0.75%,0.41%
CO[C@]12C[C@@H](COC(=O)c3cncc(Br)c3)CN(C)[C@@H]1Cc1cn(C)c3cccc2c13 [nicergoline],0.73%,-1.36%,-1.54%,0.48%,-0.35%
C[C@H]1O[C@H](O[C@H]2[C@H](O)[C@@H](O)[C@@H](O[C@H]3[C@H](O)[C@@H](O)C(O)O[C@@H]3CO)O[C@@H]2CO)[C@H](O)[C@@H](O)[C@@H]1N[C@H]1C=C(CO)[C@@H](O)[C@H](O)[C@H]1O (stereo not given in full) [acarbose],0.51%,1.35%,-0.08%,-0.03%,-0.32%
COc1cc(N)c(Cl)cc1C(=O)NC1CN2CCC1CC2 (stereo not given) [zacopride],0.12%,-0.23%,-1.28%,-2.33%,-4.26%
CCNC1=Nc2ccc(Cl)cc2C(C)(c2ccccc2)O1 (stereo not given) [etifoxine],2.81%,2.31%,0.13%,2.41%,-2.7%
O=C(O)CCNc1cc(N2CCc3ccccc3CC2)nc(-c2cccnc2)n1,0.26%,0.62%,1.71%,0.35%,-0.17%
CC1(C)CCC(C)(C)c2c1cc(C(=O)Nc1cc(F)c(C(=O)O)c(F)c1)c(O)c2Cl,-1.01%,-0.71%,0.11%,2.72%,3.26%
COc1ccc(CN2C(=O)C(=O)c3cc(OC(F)(F)F)ccc32)cc1,-0.15%,1.14%,1.79%,1.75%,6.79%
C=C(c1ccccc1OCc1cccc(Cl)c1)n1ccnc1 [croconazole],-1.55%,-2.51%,0.21%,2.28%,-1.36%
Cc1c(C)c(NCC(=O)N(C)C2CCN(Cc3ccc(C(N)=O)cc3)CC2)c(C)c(C)c1N,-0.43%,-0.21%,0.76%,-0.15%,2.16%

Compound,inhibition of SARS-CoV-2 cytopathic effect (1 nM),inhibition of SARS-CoV-2 cytopathic effect (8.33 nM),inhibition of SARS-CoV-2 cytopathic effect (100 nM),inhibition of SARS-CoV-2 cytopathic effect (833.33 nM),inhibition of SARS-CoV-2 cytopathic effect (10000 nM)
N[C@@H]1c2cccnc2[C@H](OC(=O)N2CCC(n3c(=O)[nH]c4ncccc43)CC2)CC[C@H]1c1cccc(F)c1F [rimegepant],-0.34%,1.65%,-0.46%,-1.15%,0.55%
CC1(C)CC[C@]2(C(=O)O)CC[C@]3(C)C(=CC[C@@H]4[C@@]5(C)CC[C@H](O)C(C)(C)[C@@H]5CC[C@]43C)[C@@H]2C1 [oleanolic-acid],-0.65%,-0.09%,0.47%,-0.94%,-0.53%
COc1cc2c(NC3CCN(C(C)C)CC3)nc(N3CCC(F)(F)CC3)nc2cc1OCCCN1CCCC1,-0.61%,0.14%,3.08%,0.9%,68.5% (active)
O=c1c(O[C@@H]2O[C@H](CO)[C@H](O)[C@H](O)[C@H]2O)c(-c2ccc(O)c(O)c2)oc2cc(O)cc(O)c12 [hyperin],0.95%,2.27%,-0.59%,-1.62%,0.59%
C[C@]12CC[C@@H]3c4ccc(O)cc4C[C@@H](CCCCCCCCC[S+]([O-])CCCC(F)(F)C(F)(F)F)[C@H]3[C@@H]1CC[C@@H]2O (stereo not given in full) [fulvestrant],-1.55%,-1.22%,0.63%,-0.23%,-0.95%
CC(C)(C)C(=O)OCOC(=O)[C@@H]1N2C(=O)[C@@H](/N=C/N3CCCCCC3)[C@H]2SC1(C)C [pivmecillinam],1.02%,0.8%,-0.38%,-0.99%,0.82%
CNC(=O)c1ccc(C)c(-n2c(C)cc(OCc3ccc(F)cc3F)c(Br)c2=O)c1,-1.52%,-2.37%,-3.51%,-2.74%,-7.45%
CC(C)(O)C(=O)N1CCN(c2ccc(C(F)(F)F)c(C3=C(c4c[nH]c5ccccc45)C(=O)NC3=O)c2)CC1,-0.88%,-0.68%,-5.41%,-0.21%,4.03%
Cn1ccc2cc3c(cc21)CCN3C(=O)Nc1cccnc1,1.1%,0.1%,1.8%,0.79%,2.05%
Cc1ccc(-n2sc(=O)n(Cc3ccc(F)cc3)c2=O)cc1,1.81%,-0.78%,0.17%,-0.22%,-3.39%
C=CCn1c(=O)c2cnc(Nc3ccc(N4CCN(C)CC4)cc3)nc2n1-c1cccc(C(C)(C)O)n1,-1.29%,2.7%,0.63%,-3.99%,-6.53%
O=C1Cc2cc(CCN3CCN(c4nsc5ccccc45)CC3)c(Cl)cc2N1 [ziprasidone],-0.08%,-2.01%,-0.35%,0.78%,-2.66%
CN(C(=O)CN1C(=O)COc2cc(Cl)c(Cl)cc21)[C@@H](CN1CCCC1)c1ccc(-c2cccc(C(N)=O)c2)cc1,-0.51%,1.04%,3.9%,1.88%,5.93%
CC(C)CC(=O)Nc1n[nH]c2c1CN(C(=O)C1CCN(C)CC1)C2(C)C,0.53%,-0.22%,0.24%,0.59%,1.78%
FC(F)(F)c1cccc(-c2noc(-c3cc(-c4ccccc4)c(C(F)(F)F)s3)n2)c1,1.19%,0.95%,-0.54%,1.01%,1.68%
CC[N+]1(C)CCCC(OC(=O)C(O)(c2ccccc2)c2ccccc2)C1 (stereo not given) [pipenzolate],-0.09%,-0.02%,-2.48%,-0.83%,-1.6%
Cc1c(-c2ccc(-c3ccccc3F)cc2)nc2ccc(F)cc2c1C(=O)O [brequinar],0.47%,-5.34%,-4.42%,-4.61%,-4.4%
CC(C)(CO)Cc1cc(C(C)(C)C)c(O)c(C(C)(C)C)c1,-1.21%,-2.15%,1.59%,4.34%,-0.79%
CCCCS(=O)(=O)N[C@@H](Cc1ccc(OCCCCC2CCNCC2)cc1)C(=O)O [tirofiban],1.63%,1.13%,0.55%,0.26%,2.44%
